Drawing on PubChem BioAssay (EPA / NIEHS), this text covers outcome and AC50 for 40 compounds.

The structures appear in SMILES notation. Several values for one entry are separate records, joined by “and”; a condition that tells them apart may be missing. Identical values can stand only once. Activity calls are given as the source filed them. How the source made its calls: active means hit-call score of the fitted dose curve at least 0.9, where 1 is the maximum; inactive means score below 0.9.

The assay can be described thus: BSK_3C_VCAM1: BioMAP Diversity Plus: 3C Assay for Vascular cell adhesion molecule 1 (VCAM1) Biomarker Activity (AID 2282999). Particulars: BioMAP 3C HUVEC, VCAM1 ELISA, cytokine-stimulated; actives raise or lower the signal. As to the method: BSK_3C is a cell-based, multiplexed-readout assay that uses umbilical vein endothelium, a human vascular primary cell, with measurements taken at 24 hours after chemical dosing in a 96-well plate.BSK_3C_VCAM1 is an assay component measured in the BSK_3C assay. It measures VCAM-1 antibody related to regulation of gene expression using ELISA technology.Data from the assay component BSK_3C_VCAM1 was analyzed into 1 assay endpoint. This assay endpoint, BSK_3C_VCAM1, was analyzed with bidirectional fitting relative to DMSO as the negative control and baseline of activity. Using a type of binding reporter, gain or loss-of-signal activity can be used to understand changes in the signaling as they relate to the gene VCAM1. Furthermore, this assay endpoint can be referred to as a primary readout, because this assay has produced multiple assay endpoints where this one serves a signaling function. To generalize the intended target to other relatable targets, this assay endpoint is annotated to the cell adhesion molecules intended target family, where the subfamily is Immunoglobulin CAM.
The levels of cell surface (or secreted, indicated by the prefix "s") biomarker endpoints were measured by ELISA. Overt cytotoxicity to cells in confluent adherent cultures (all systems other than the BT system) was assessed by measuring total protein levels using sulforhodamine B (SRB) staining in parallel cultures at the time of biomarker measurements, indicated as SRB endpoints. For proliferation assays for adherent cell types, individual cell types are cultured at sub-confluence and relative cell numbers quantified by SRB staining at time points optimized for each system (48 h: 3C and CASM3C systems; 72 h: BT and HDF3CGF systems; 96 h: SAg system). SRB was performed by staining cells with 0.1% SRB after fixation with 10% TCA and reading wells at 560 nm.Viability and proliferation of PBMC (T cells) was quantified by Alamar Blue reduction for the SAg and BT systems. For PBMC viability (referred to as PBMC Cytotoxicity within the assay endpoint names), cells were plated (75,000/well in a 96-well plate) and then chemical samples added for 1 h before addition of activators, SEB and TSST-1 (20 ng/mL final concentration each). Cells were incubated for 90 h. Then, Alamar Blue (20 uL/well) (Invitrogen, Cat DAL1100) was added for 6 h, and the plates were read with a fluorescence microplate reader at 546/580 nm (excitation/emission). For PBMC proliferation, cells were plated and activated as above but incubated for only 16 h prior to addition of Alamar Blue. Plates were read after 6 h.
On the technique in general: In an ELISA, binding on a coated surface is turned into a signal by an enzyme label.
Take `CCC(=NOC/C=C/Cl)C1=C(O)CC(C2CCOCC2)CC1=O` (stereo not given): the result was inactive. As for `COP(=O)(OC)OC(Br)C(Cl)(Cl)Br` (stereo not given), the half-maximal activity concentration (AC50) is 29.7 µM (active). Take `COP(=O)(OC)SCn1c(=O)oc2cc(Cl)cnc21`: the outcome was inactive. Same read-out and setting: under `COc1cccc(C(=O)NN(C(=O)c2cc(C)cc(C)c2)C(C)(C)C)c1C` stands “inactive”. For the compound `N#CSCSC#N`, the concentration at half-maximal activity (AC50) was 8.79 µM (active). On to `CCCOCC(=Nc1ccc(Cl)cc1C(F)(F)F)n1ccnc1`, for which the concentration at half-maximal activity (AC50) is 33.6 µM (active).

For `COc1cc(OC)nc(Sc2cccc(Cl)c2C(=O)O)n1`, the outcome was inactive. As for `CCc1cccc(CC)c1N(COC)C(=O)CCl`, the AC50 is 31.4 µM (active).

For the compound `FC(F)C(F)(F)OCC(Cn1cncn1)c1ccc(Cl)cc1Cl` (stereo not given), the outcome was inactive.

As for `CN(C)[C@@H]1C(=O)C(C(N)=O)=C(O)[C@@]2(O)C(=O)C3=C(O)c4c(O)cccc4[C@@](C)(O)[C@H]3[C@H](O)[C@@H]12`, the outcome was inactive. Same read-out and setting: under `CC1=NNC(=O)N(/N=C/c2cccnc2)C1` stands “inactive”. On the same count and under the same terms, under `CCCSP(=O)(OCC)SCCC` stands “inactive”. As to `CC1(C(=O)Nc2ccc(O)c(Cl)c2Cl)CCCCC1`, the outcome was inactive. With `CCOP(=S)(OCC)Oc1cc(C)nc(C(C)C)n1`, the result was inactive. On the same count and under the same terms, under `CCOP(=S)(OCC)SCCSCC` stands “inactive”. On the same count and under the same terms, under `S=C1NCCN1` stands “inactive”; under `Cc1ccn2nc(S(=O)(=O)Nc3c(F)cccc3F)nc2n1`, “inactive”.

Take `CNC(=O)ON=C(SC)C(=O)N(C)C`: the result was inactive.

On to `CC[C@H](C)[C@H]1O[C@]2(C=C[C@@H]1C)C[C@@H]1C[C@@H](C/C=C(\C)[C@@H](O[C@H]3C[C@H](OC)[C@@H](O[C@H]4C[C@H](OC)[C@@H](NC)[C@H](C)O4)[C@H](C)O3)[C@@H](C)/C=C/C=C3\CO[C@@H]4[C@H](O)C(C)=C[C@@H](C(=O)O1)[C@]34O)O2`, for which the AC50 is 6.56 µM (active). Take `CCCCOC(=O)c1ccccc1C(=O)O`: the outcome was inactive.

As to `CC(Oc1cccc(Cl)c1)C(=O)O` (stereo not given), the outcome was inactive. Still for that read-out and setting: under `CCOP(=S)(OCC)Oc1ccc2c(C)c(Cl)c(=O)oc2c1` stands “inactive”.

Regarding `CC(C)=CC1C(C(=O)OCN2C(=O)C3=C(CCCC3)C2=O)C1(C)C` (stereo not given), the AC50 is 14.4 µM (active). Turning to `CSC1=N[C@@](C)(c2ccccc2)C(=O)N1Nc1ccccc1`, the result was inactive. The same measure, in the same setting: under `CSc1nc(NC(C)C)nc(NC(C)C)n1` stands “inactive”. `CCC(CC)Nc1c([N+](=O)[O-])cc(C)c(C)c1[N+](=O)[O-]`: the AC50 was 17.1 µM (active). In the case of `C[N+]1(C)CCCCC1`, the result was inactive. Consider `CCC(=O)Nc1ccc(Cl)c(Cl)c1`, for which the result was inactive. Consider `Nc1nc(N)nc(NC2CC2)n1`, for which the outcome was inactive. The same measure, in the same setting: under `CC(=NC#N)N(C)Cc1ccc(Cl)nc1` stands “inactive”. Consider `CCOP(=O)(NC(C)C)Oc1ccc(SC)c(C)c1` (stereo not given), for which the result was inactive.

In the case of `CCCSP(=O)(OCC)Oc1ccc(Br)cc1Cl` (stereo not given), the outcome was inactive. Take `O=[N+]([O-])c1cc(C(F)(F)F)c(Cl)c([N+](=O)[O-])c1Nc1ncc(C(F)(F)F)cc1Cl`: the concentration at half-maximal activity (AC50) was 1.46 µM (active) and 2.82 µM (active). With `CNC(=O)ON=C(C)SC`, the outcome was inactive.

Consider `C#CCC1=C(C)C(OC(=O)C2C(C=C(C)C)C2(C)C)CC1=O` (stereo not given), for which the result was inactive. Same read-out and setting: under `C[Si](Cn1cncn1)(c1ccc(F)cc1)c1ccc(F)cc1` stands “inactive”; under `CN1COCN(Cc2cnc(Cl)s2)C1=N[N+](=O)[O-]`, “inactive”; under `CCc1cccc(C)c1N(C(=O)CCl)C(C)COC` (stereo not given), “inactive”.

`C#CC(C)(C)NC(=O)c1cc(Cl)cc(Cl)c1`: the result was inactive. The same measure, in the same setting: under `CON=C(C(=O)OC)c1ccccc1CON=C(C)c1cccc(C(F)(F)F)c1` stands “inactive”.

As usually defined, the AC50 is the concentration giving half of the maximal activity seen.
